Laboratory results published in PubChem BioAssay (EPA / NIEHS).
Active and inactive are the calls of the source. The calls were made as follows: active = hit-call score of the fitted dose curve at least 0.9, where 1 is the maximum; inactive = score below 0.9.

Experiments:
[1] = ATG_CRE_CIS: Attagene CIS-FACTORIAL HepG2 Assay for human cAMP Responsive Element (CRE) binding protein 3 (AID 2282926); details: HepG2 CRE cis-reporter, Attagene multiplexed mRNA; actives raise or lower the signal
How it was run: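 Cells carrying cis-regulated reporter constructs respond through their own endogenous factors. After 24 h treatment, RNA is reverse-transcribed, amplified, labelled and sized by capillary electrophoresis; up- and down-regulation are both scored against vehicle.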

[2] = biological target: CCAAT/enhancer-binding protein beta (Homo sapiens) (UniProt P17676); experiment: ATG_C_EBP_CIS: Attagene CIS-FACTORIAL HepG2 Assay for human CCAAT/Enhancer Binding Protein (C/EBP) beta (AID 2282927); details: HepG2 Attagene cis-factorial transcription factor reporter; actives raise or lower the signal
How it was run: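 Endogenous C/EBPb-driven reporter transcripts measured in transfected human HepG2 cells at 24 h via RT-PCR and capillary electrophoresis of labelled fragments. Activity fitted in both directions relative to DMSO baseline.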

[3] = ATG_CMV_CIS: Attagene CIS-FACTORIAL HepG2 Assay for human CMV (Internal Marker) (AID 2282928); details: HepG2 CMV promoter reporter, transcription factor profiling; actives raise or lower the signal;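 also: endpoint acts as a background internal control marker rather than a target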
How it was run: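 24 h chemical treatment, HepG2 with transient multi-reporter transfection; RNA → oligo(dT) RT → PCR → 6-FAM extension → HpaI digest → CE fluorescence. Bidirectional fit, DMSO negative control.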

[4] = ATG_DR4_LXR_CIS: Attagene CIS-FACTORIAL HepG2 Assay for human Liver X Receptor (LXR), DR4 submotif (AID 2282929); details: HepG2 Attagene DR4 cis-reporter, mRNA transcription; actives raise or lower the signal
How it was run: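 DR4 cis-reporter in HepG2, 24 h exposure. Detection: RT-PCR, 6-FAM labelling, CE fragment analysis. Endpoint fitted bidirectionally, DMSO = baseline.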

[5] = biological target: Aryl hydrocarbon receptor (Homo sapiens) (UniProt P35869); experiment: ATG_Ahr_CIS: Attagene CIS-FACTORIAL HepG2 Assay for human Aryl Hydrocarbon Receptor (Ahr) (AID 2282930); details: HepG2 AhR cis-factorial reporter transcription; actives raise or lower the signal
How it was run: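 Reporter mRNA levels, quantified by RT-PCR and fluorescent capillary electrophoresis, reflect endogenous AhR transcriptional activity in HepG2 cells carrying transfected cis-promoter reporter constructs. Readout at 24 h post-dose; gain or loss fitted against DMSO baseline.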

[6] = ATG_AP_2_CIS: Attagene CIS-FACTORIAL HepG2 Assay for human Activator Protein 2 (AP-2) (AID 2282932); details: HepG2 AP-2 cis-reporter, Attagene transcription factor profiling; actives raise or lower the signal
How it was run: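 Transiently transfected HepG2 cells are exposed to chemical for 24 h. Reporter transcripts are then measured as fluorescence following RT-PCR and capillary separation, and gain- or loss-of-signal is fitted relative to DMSO.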

[7] = ATG_BRE_CIS: Attagene CIS-FACTORIAL HepG2 Assay for human Bone Morphogenetic Protein (BMP) Response Element (BRE) (AID 2282933); details: HepG2 BMP response element reporter, Attagene transcription factor profiling; actives raise or lower the signal
How it was run: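 Transient MRTU transfection of human HepG2 liver cells; 24 h compound treatment; total RNA isolated, reverse-transcribed, PCR-amplified, 6-FAM labelled, HpaI-cut, capillary electrophoresis. DMSO = negative control/baseline, bidirectional fit.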

[8] = biological target: Retinoic acid receptor alpha (Homo sapiens) (UniProt P10276); experiment: ATG_DR5_RAR_CIS: Attagene CIS-FACTORIAL HepG2 Assay for human Retinoic Acid Receptor Alpha (RARE), DR5 submotif (AID 2282934); details: HepG2 Attagene cis-factorial RARE DR5 reporter, mRNA; actives raise or lower the signal;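 as to AC50: reporter responds to endogenous RAR alpha beta and gamma in HepG2 not RARA alone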
How it was run: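 Reporter transcripts from a DR5-regulated unit, measured via RT-PCR plus capillary electrophoresis, reflect endogenous RAR activity in transiently transfected human HepG2 liver cells. Exposure lasted 24 h; gain or loss of signal scored against DMSO.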

[9] = biological target: Transcription factor E2F1 (Homo sapiens) (UniProt Q01094); experiment: ATG_E2F_CIS: Attagene CIS-FACTORIAL HepG2 Assay for human E2F Transcription Factor 1 (AID 2282935); details: HepG2 Attagene cis-reporter, E2F reporter RNA transcripts; actives raise or lower the signal
How it was run: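 Fluorescent RT-PCR products, digested with HpaI for 2 h at 37 C, are separated by capillary electrophoresis. Source RNA comes from transfected HepG2 cultures treated for 24 h.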

[10] = ATG_E_Box_CIS: Attagene CIS-FACTORIAL HepG2 Assay for human Enhancer Box (E-box) (AID 2282936); details: HepG2 E-box cis-reporter transcription, actives raise or lower the signal
How it was run: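 Fluorescent reporter fragments separated by capillary electrophoresis gave the signal; mRNA came from HepG2 cells transfected with cis-element reporters and treated 24 h. Curves fitted bidirectionally relative to DMSO controls.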

[11] = ATG_M_61_CIS: Attagene CIS-FACTORIAL HepG2 Assay for M61 Transcription Factor (Internal Marker) (AID 2282937); details: HepG2 Attagene CIS-FACTORIAL M61 internal marker reporter; actives raise or lower the signal
How it was run: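 Background-control endpoint: HepG2 cells with cis-regulated reporter constructs, 24 h exposure, reporter mRNA detected via fluorescent primer extension and capillary electrophoresis; values from bidirectional fitting with DMSO baseline.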

[12] = ATG_AP_1_CIS: Attagene CIS-FACTORIAL HepG2 Assay for human Activator Protein 1 (AP-1) (AID 2282931); details: HepG2 Attagene cis-factorial AP-1 reporter mRNA; actives raise or lower the signal
How it was run: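 Cis-regulated reporter units transiently expressed in HepG2 report endogenous transcription-factor activity. Signal: reporter mRNA at 24 h, via RT-PCR and fluorescent capillary electrophoresis. Endpoint derived by bidirectional fitting, DMSO as negative control.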

[13] = ATG_EGR_CIS: Attagene CIS-FACTORIAL HepG2 Assay for human Early Growth Response 1 (EGR1) (AID 2282938); details: HepG2 Attagene CIS-FACTORIAL EGR reporter mRNA; actives raise or lower the signal
How it was run: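 Endpoint derived by bidirectional fitting versus DMSO vehicle. Method: cis-promoter reporter units transfected into HepG2, 24 h dosing, RNA isolation, RT-PCR with 6-FAM primer extension and HpaI digestion, then capillary electrophoresis fluorescence detection.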

Measured: AC50

Chain of Aryl hydrocarbon receptor (Homo sapiens) (P35869 whole entry, looked up): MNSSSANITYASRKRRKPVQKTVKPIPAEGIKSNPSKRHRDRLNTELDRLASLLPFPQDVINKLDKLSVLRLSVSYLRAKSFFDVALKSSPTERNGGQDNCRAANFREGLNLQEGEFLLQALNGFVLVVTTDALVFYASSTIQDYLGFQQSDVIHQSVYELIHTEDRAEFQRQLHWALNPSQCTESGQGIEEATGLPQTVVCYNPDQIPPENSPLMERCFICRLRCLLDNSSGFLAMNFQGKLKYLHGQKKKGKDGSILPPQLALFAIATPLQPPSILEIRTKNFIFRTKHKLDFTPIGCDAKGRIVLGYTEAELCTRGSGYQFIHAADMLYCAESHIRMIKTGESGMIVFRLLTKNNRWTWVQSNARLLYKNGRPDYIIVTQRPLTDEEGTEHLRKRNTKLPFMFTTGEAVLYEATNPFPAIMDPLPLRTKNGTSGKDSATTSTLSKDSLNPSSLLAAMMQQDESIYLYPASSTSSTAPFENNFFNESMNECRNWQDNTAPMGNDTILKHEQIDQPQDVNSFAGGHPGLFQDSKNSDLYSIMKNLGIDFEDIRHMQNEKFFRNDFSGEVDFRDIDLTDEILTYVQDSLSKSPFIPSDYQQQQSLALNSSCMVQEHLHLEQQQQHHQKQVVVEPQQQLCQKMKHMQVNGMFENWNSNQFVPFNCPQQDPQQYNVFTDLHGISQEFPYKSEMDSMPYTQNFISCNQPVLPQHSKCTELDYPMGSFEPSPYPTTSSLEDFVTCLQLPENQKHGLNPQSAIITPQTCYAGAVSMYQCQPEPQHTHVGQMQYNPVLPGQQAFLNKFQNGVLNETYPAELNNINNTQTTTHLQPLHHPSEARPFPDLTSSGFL
Chain of Transcription factor E2F1 (Homo sapiens) (Q01094 whole entry, looked up): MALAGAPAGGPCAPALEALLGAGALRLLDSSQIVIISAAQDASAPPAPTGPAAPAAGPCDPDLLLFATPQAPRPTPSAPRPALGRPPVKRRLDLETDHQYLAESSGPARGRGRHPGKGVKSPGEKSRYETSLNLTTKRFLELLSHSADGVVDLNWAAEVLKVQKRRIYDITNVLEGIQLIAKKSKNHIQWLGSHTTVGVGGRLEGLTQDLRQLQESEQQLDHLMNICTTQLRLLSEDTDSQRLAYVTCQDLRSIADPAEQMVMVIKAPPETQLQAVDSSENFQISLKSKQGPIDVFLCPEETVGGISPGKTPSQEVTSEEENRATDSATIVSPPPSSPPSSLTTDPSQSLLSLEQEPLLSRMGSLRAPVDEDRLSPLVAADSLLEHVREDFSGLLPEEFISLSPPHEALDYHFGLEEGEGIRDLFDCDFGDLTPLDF
Chain of Retinoic acid receptor alpha (Homo sapiens) (P10276 whole entry, looked up): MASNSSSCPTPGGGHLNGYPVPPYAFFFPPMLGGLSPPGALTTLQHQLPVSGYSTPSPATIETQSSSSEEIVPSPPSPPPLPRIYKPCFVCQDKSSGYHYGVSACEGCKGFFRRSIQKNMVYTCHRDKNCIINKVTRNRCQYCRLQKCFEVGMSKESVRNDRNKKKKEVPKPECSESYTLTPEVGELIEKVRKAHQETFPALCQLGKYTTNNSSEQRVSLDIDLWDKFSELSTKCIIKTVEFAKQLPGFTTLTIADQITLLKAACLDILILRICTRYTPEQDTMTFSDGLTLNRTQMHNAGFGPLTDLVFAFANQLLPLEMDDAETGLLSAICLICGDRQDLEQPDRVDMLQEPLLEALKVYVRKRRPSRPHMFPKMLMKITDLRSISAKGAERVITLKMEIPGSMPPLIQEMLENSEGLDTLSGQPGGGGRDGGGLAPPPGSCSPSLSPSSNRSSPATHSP
Chain of CCAAT/enhancer-binding protein beta (Homo sapiens) (P17676 whole entry, looked up, the tested form may be a part): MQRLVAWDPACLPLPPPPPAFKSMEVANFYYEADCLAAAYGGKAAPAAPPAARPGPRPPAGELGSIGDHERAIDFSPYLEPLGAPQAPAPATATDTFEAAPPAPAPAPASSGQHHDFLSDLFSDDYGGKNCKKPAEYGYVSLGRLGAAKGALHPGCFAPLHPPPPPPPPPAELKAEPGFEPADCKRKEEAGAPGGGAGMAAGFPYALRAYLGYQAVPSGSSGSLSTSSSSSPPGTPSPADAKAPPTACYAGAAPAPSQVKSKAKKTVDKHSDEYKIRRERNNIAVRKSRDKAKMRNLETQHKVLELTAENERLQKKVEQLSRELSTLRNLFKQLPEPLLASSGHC

O=c1[nH]c2ccccc2n1C1CCN(CCCC(c2ccc(F)cc2)c2ccc(F)cc2)CC1
active: [2] 5.75 µM | [3] 3.71 µM | [4] 5.83 µM | [8] 5.87 µM
inactive: [1] | [5] | [6] | [7] | [9] | [10] | [11]

CCCCN(CCCCO)N=O
inactive: [1] | [2] | [3] | [4] | [5] | [12] | [6] | [8] | [9] | [10] | [11] | [13]

O=C(O)COc1ccc(Cl)cc1
inactive: [1] | [2] | [3] | [4] | [5] | [6] | [7] | [8] | [9] | [10] | [11] | [13]

CCOC(=O)CCN(SN(C)C(=O)Oc1cccc2c1OC(C)(C)C2)C(C)C
inactive: [1] | [2] | [3] | [5] | [6] | [8] | [9] | [10] | [11] | [13]
active: [4] 100 µM | [12] 151 µM

CC1(C)[C@H](C(=O)O[C@H](C#N)c2cccc(Oc3ccccc3)c2)[C@@H]1/C=C(\Cl)C(F)(F)F
inactive: [1] | [2] | [3] | [4] | [5] | [12] | [6] | [9] | [10] | [13]

CC(C)(COCC1CO1)COCC1CO1 (stereo not drawn)
inactive: [1] | [2] | [3] | [4] | [5] | [12] | [6] | [8] | [9] | [11] | [13]

O=c1[nH]c(=O)n(Cl)c(=O)n1Cl
inactive: [1] | [2] | [3] | [4] | [5] | [12] | [6] | [9] | [10] | [11] | [13]

COCCl
inactive: [1] | [2] | [3] | [4] | [5] | [12] | [6] | [9] | [10] | [11]

N#Cc1ccncc1
inactive: [1] | [2] | [3] | [4] | [5] | [12] | [6] | [8] | [9] | [10] | [11] | [13]

O=C(O)c1cc(I)cc(I)c1I
inactive: [1] | [2] | [3] | [4] | [12] | [6] | [7] | [9] | [10] | [13]
active: [5] 40.8 µM

CC(C)(C)c1ccc(CCOc2ncnc3ccccc23)cc1
inactive: [1] | [2] | [3] | [4] | [5] | [12] | [6] | [8] | [9] | [10] | [11] | [13]

O=[N+]([O-])c1c2ccccc2cc2ccccc12
inactive: [1] | [2] | [3] | [4] | [5] | [6] | [7] | [8] | [9] | [10] | [11] | [13]

CCCCCCCCCCCCN(C)C
inactive: [1] | [2] | [5] | [12] | [9] | [11]
active: [3] 33.4 µM | [4] 50.9 µM | [6] 33.4 µM | [10] 7.96 µM | [13] 53.9 µM

O=C(Cl)OCCOCCOC(=O)Cl
inactive: [1] | [2] | [3] | [4] | [5] | [6] | [7] | [8] | [9] | [10] | [11] | [13]

COCC(=O)N(c1c(C)cccc1C)[C@H](C)C(=O)OC
inactive: [1] | [2] | [3] | [4] | [5] | [6] | [7] | [8] | [9] | [11] | [13]

BrCC(Br)c1ccccc1 (stereo not drawn)
inactive: [1] | [2] | [3] | [5] | [12] | [6] | [7] | [8] | [9] | [10] | [11] | [13]

OCC(c1ccc(Cl)cc1)c1ccc(Cl)cc1
active: [3] 45.2 µM | [4] 50.2 µM
inactive: [1] | [2] | [5] | [6] | [8] | [9]

C=CCc1ccccc1O
inactive: [1] | [2] | [3] | [4] | [5] | [6] | [7] | [9] | [10] | [11]

C1CN2CCN1CC2
inactive: [1] | [2] | [3] | [4] | [5] | [6] | [7] | [9] | [10] | [13]

O=C=Nc1ccc(Cl)cc1
inactive: [1] | [2] | [3] | [5] | [12] | [6] | [7] | [9] | [10] | [13]

c1ccc2c(c1)Oc1ccccc1O2
inactive: [1] | [2] | [3] | [4] | [6] | [7] | [9] | [10] | [11] | [13]
active: [5] 0.667 µM

N#CCCC(Br)(C#N)CBr (stereo not drawn)
inactive: [2] | [12] | [7] | [9] | [11]
active: [1] 53.5 µM | [3] 62.1 µM | [5] 33.4 µM | [6] 49.9 µM | [8] 55.3 µM | [10] 62.4 µM | [13] 45.3 µM

COC(=O)c1cc(Oc2ccc(Cl)cc2Cl)ccc1[N+](=O)[O-]
active: [5] 17 µM | [13] 27.2 µM
inactive: [1] | [2] | [3] | [12] | [6] | [8] | [9] | [10]
